A selection: hits, their analogues and other compounds. The true share with any hit is near 13%.
RAM network inh – blocks the yeast RAM network. S. cerevisiae dse1pr::URA3 reporter, 5-FOA growth OD615, 2 d; analog-sensitive cbk1-as2 kinase mutant strain. inhibition, % at 50 µM. hit rate 1.8% among 190,000. AID 868;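 active means inhibition above a set limit, 3 SD over mean compound inhibition, cut at about 8.4% in these data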;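 further: 0% = DMSO-only wells with no growth and 100% = 10 µM 1-NA-PP1 full growth; inhibition rescues growth on 5-FOA so higher OD means more RAM inhibition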
CHOP inh – CHOP inhibition in unfolded protein response. AID 2732. hit rate 3.8% among 220,000. CHO-K1 CHOP-promoter luciferase, tunicamycin-induced, 15-18 h. inhibition, % at 10 µM;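 active means compounds that reduced the stress-induced luciferase reporter signal by more than about 70% of percent inhibition, limit read from the data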;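 further: 0% = tunicamycin plus vehicle and 100% = wells without tunicamycin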
WT yeast gro inh – growth inhibition of WT yeast, mitochondrial fusion screen; mitochondrial fusion phenotypic screen, WT strain; inhibition, % at 10 µM; hit rate 2.1% among 190,000; AID 1362; in the data active means inhibition above about 58%; tested in S. cerevisiae
L major viab – reduces viability of Leishmania major promastigotes | AID 1063 | inhibition, % at 10 µM | resazurin fluorescence viability | hit rate 9% among 200,000; in the data active means inhibition above about 50%;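 further: promastigotes grown with compound for 44 hours at 28 °C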
An asterisk follows results filed as active; nt = no result given.

SMILES	RAM network inh	CHOP inh	WT yeast gro inh	L major viab
Cc1nc(NC(=O)c2ccccc2)sc1-c1csc(Nc2ccc(Cl)cc2Cl)n1	5.2	35.6	10.3	53.9*
CC(=O)c1cc(CN2CCN(Cc3ccc(C)cc3)C(CCO)C2)cs1 (stereo not given)	1.7	13.4	2.0	73.2*
CCOC(=O)Cc1nnc(NC(=O)C(CC)Sc2nnc3c4ccccc4n(C)c3n2)s1 (stereo not given)	4.3	30.9	-17.1	-9.8
C(=N\N1CCN(C2c3ccccc3-c3ccccc32)CC1)/c1ccccn1	2.0	69.9	66.7*	-3.3
O=S(=O)([N-]c1nc2ccccc2nc1-n1cc[n+](Cc2ccccc2)c1)c1ccc(Cl)cc1	nt	6.9	nt	nt
O=C1CCCC(=O)C1=C1SCCS1	1.4	-2.5	5.2	-1.1
Cc1ccc2nc(/C(C#N)=C\c3cc(O)ccc3[N+](=O)[O-])[nH]c2c1	4.5	-16.2	-8.0	-2.7
O=C(NC1CCCC1)C1CCN(C(=O)c2ccc(-c3ccccc3)cc2)CC1	0.7	-2.2	7.5	-6.0
COC(=O)CSc1nc(N)c(C#N)c(-c2ccco2)c1C#N	4.4	-27.0	-2.8	-4.2
COc1cccc(OCC(=O)N(Cc2nc(-c3ccc(Cl)cc3)no2)C(C)C)c1	10.4*	49.5	41.4	0.9
Cc1[nH]ccc(=O)c1OC1OC(CO)C(O)C(O)C1O (stereo not given)	1.4	42.5	-8.9	-1.4
O=C(NCC(=O)N1CCN(S(=O)(=O)/C=C/c2ccccc2)CC1)c1ccc(Cl)cc1	nt	11.0	nt	nt
CCOc1ccc(N2C(=O)C3ON(C)C(c4ccc([N+](=O)[O-])cc4)C3C2=O)cc1 (stereo not given)	nt	6.4	nt	nt
CCN1CCN(c2ncnc3c2cnn3-c2ccc(C)cc2C)CC1	nt	-10.0	-19.7	nt
O=C(Cc1ccccc1)Nc1ccccc1N1CCCC1	0.1	11.6	5.4	1.5
NC(=O)COC(=O)c1ccc(-c2ccccc2)cc1	1.6	3.8	-6.6	-0.6
Cc1ccc(NC(=O)C(NC2CCCc3ccccc32)c2ccccc2)cc1Cl (stereo not given)	2.8	37.7	33.0	58.3*
Cc1ccc(NC(=O)N2CCc3ccccc32)cc1	-0.2	15.2	27.3	0.8
O=C(N/N=C/c1cccc(C(F)(F)F)c1)C1CCN(c2ncc(C(F)(F)F)cc2Cl)CC1	3.0	83.2*	14.3	-7.0
O=C(c1cccc(F)c1)N1CCN(C(=O)c2cc(-c3ccc(Cl)cc3Cl)on2)CC1	1.8	74.4*	54.0	4.0
Cc1[nH]n(-c2nc(-c3ccccc3F)cc(=O)[nH]2)c(=O)c1CCO	6.1	4.2	5.5	-2.7
CCOc1ccc(OCC)c(NC(=O)CN2CCN(c3cc(C)ccc3C)CC2)c1	8.7*	-0.8	16.6	39.6
O=C1N/C(=C\c2ccc(N3CCOCC3)c(F)c2)C(=O)N1Cc1ccccc1	5.7	85.1*	6.3	1.5
Cc1ccc(N(CC(O)COCc2ccco2)S(=O)(=O)c2ccc(C)cc2)cc1 (stereo not given)	4.0	24.1	5.3	5.1
COc1ccc(C(=O)Nc2ccccc2C(=O)N/N=C/c2cccc3ccccc23)cc1	6.4	56.4	67.6*	25.6
SMILES	RAM network inh	CHOP inh	WT yeast gro inh	L major viab
CCOC(=O)CNC(=O)c1cc(-c2ccccn2)nc2c(C)c(Cl)ccc12	1.1	35.0	7.3	1.4
CC(=O)N1N=C(C)CC1c1ccc(O)cc1 (stereo not given)	1.0	17.1	-2.9	13.6
O=C(O)c1ccc(NC(=S)Nc2ccccc2)cc1	4.0	-0.2	3.1	91.2*
CCOC(=O)/C=C1/N(C)c2ccccc2C1(C)C	nt	25.9	nt	nt
N=c1c2c(-c3ccccc3)c(-c3ccccc3)oc2ncn1CCCN1CCOCC1	2.4	-7.9	11.1	86.8*
CC(=O)c1ccc(NC(=O)C2C3C=CC(C3=C(c3ccccc3)c3ccccc3)C2C(=O)O)cc1 (stereo not given)	10.3*	-2.4	-9.1	51.9*
O=C(CN(c1ccc(F)cc1)S(=O)(=O)c1ccc2c(c1)OCCO2)NCc1cccnc1	1.9	26.6	-3.5	28.9
O=C(OCC(=O)N1CCc2ccccc21)c1c2c(nc3ccccc13)CCCCC2	-0.5	33.7	34.4	90.6*
Cc1cc2oc(=O)cc(CN3CCCc4ccccc43)c2cc1C	1.8	17.2	7.2	99.3*
CCOc1ccc(Cl)cc1S(=O)(=O)N1CCN(c2ccc(C)c(C)c2)CC1	3.2	32.3	27.8	89.0*
Cc1ccc(S(=O)(=O)N(C)CC(=O)N2CCCc3ccccc32)cc1	1.7	-3.8	-0.4	0.9
Cc1ncsc1C(=O)N1N=C2/C(=C/c3ccccc3)CCCC2C1c1ccccc1 (stereo not given)	3.9	27.2	71.0*	99.0*
COc1ccc(CC2(CO)CCN(Cc3cnn(-c4ccccc4)c3)CC2)cc1	0.8	23.9	15.5	86.8*
COc1ccc(C2SCC(=O)N2CC23CC4CC(CC(C4)C2)C3)cc1 (stereo not given)	1.1	86.2*	76.3*	33.0
COc1ccc(CN(CCC(c2ccccc2)C2CCOC(C)(C)C2)C(C)=O)cc1 (stereo not given)	1.3	4.0	15.5	83.4*
Cc1cccc(C(C#N)c2nc3ccccc3nc2C(F)(F)F)c1 (stereo not given)	nt	nt	nt	5.1
O=C(NCc1ccccn1)c1nnc(Cc2ccc(Cl)cc2)o1	-0.4	7.7	10.6	-8.5
COc1ccc(OCCC(=O)NCCN2CCOCC2)cc1	1.4	-11.1	-9.5	-0.8
Cc1ccc(CN(Cc2cc3cc4c(cc3[nH]c2=O)OCCO4)Cc2nnnn2Cc2ccco2)cc1	2.6	33.5	1.7	15.9
CCOC(=O)c1c(NC(=S)Nc2ccccc2)sc(C)c1C	9.6*	-22.4	-5.1	-1.8
COc1ccc(N=Cc2c(O)n(-c3ccc(OC)cc3)c(=O)c3ccccc23)cc1	1.7	72.4*	-4.6	-3.1
CCNC(=S)Nc1cc(OCC)c(NC(=O)c2ccco2)cc1OCC	1.8	15.1	0.9	50.7*
COc1ccc(/C=N/N2CCOCC2)cc1O	2.1	-26.3	-8.2	-1.5
O=C(CSc1nc2ccccc2c(=O)n1Cc1ccc(Cl)cc1)NCc1cccs1	3.0	73.0*	1.6	-2.0
O=C(/C=C\Nc1ccc2c(c1)OCO2)c1ccc2c(c1)OCO2	3.6	37.4	5.6	-6.4
SMILES	RAM network inh	CHOP inh	WT yeast gro inh	L major viab
CC(OC(=O)c1ccccc1NS(=O)(=O)c1cccc(N)c1)C(=O)N(C)Cc1ccccc1 (stereo not given)	2.1	-0.5	-1.4	81.5*
COc1ccc(N=Cc2c(O)n(-c3cccc(C)n3)c(=O)c3ccccc23)cc1	0.3	-8.1	-12.0	10.7
CCOC(=O)N1CCN(CC(O)c2ccc3cc[nH]c3c2)CC1 (stereo not given)	0.0	-13.3	-1.1	70.2*
O=C(NN1C(=O)C2C3c4ccccc4C(c4ccccc43)C2C1=O)c1ccc(Cl)cc1 (stereo not given)	3.9	-8.6	17.0	72.0*
CN(C)S(=O)(=O)c1ccc(C(=O)OCC(=O)c2ccc(OC(F)F)cc2OC(F)F)cc1	10.8*	67.5	6.8	6.9
CC(C)(C)c1ccc(-c2noc(CCC(=O)N3CCOCC3)n2)cc1	0.6	28.9	-2.6	14.1
O=C(CSc1nc(N2CCCCC2)nc(N2CCCCC2)n1)Nc1nccs1	2.4	76.7*	11.7	4.7
S=c1[nH]nc(-c2cc(-c3ccsc3)n[nH]2)n1-c1cccc2ccccc12	-0.1	8.2	4.3	74.6*
Cc1nc(C)c(C(=O)NCCC(c2ccccc2)c2ccccc2)o1	1.0	8.0	-0.3	-2.4
